Measurements: PubChem BioAssay (NCATS)
Values joined by “and” are separate entries in the source; they are usually repeats but may differ in a detail not shown here. Equal entries are not always repeated. Inconclusive results are not listed. Where a structure was tested more than once in an assay, its records may differ in their call. Active and inactive are the calls of the source. Unless noted, calls follow the shape of the dose curve; as a rule, active = well fitted curve in the direction sought with a large enough effect; inconclusive = small, poorly fitted or top-dose-only effect, or another doubt; inactive = no such curve, though single readings can be large; an effect the other way counts as inactive or inconclusive.

Assays:
[1] = Cell Viability - NIH 3T3 (AID 541); conditions: NIH 3T3 cell viability, qHTS; activity change, negative = cytotoxicity: at 92.2 µM (top of the series); also: nearly all actives have a fitted effect of over 25% in size; also: potency is read from the fitted curve at half-maximal effect;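 as to activity change, negative = cytotoxicity: plate controls were DMSO alone for no effect and tamoxifen positive control for full effect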
In short: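 Luminescent ATP signal (CellTiter-Glo) served as the viability read-out after NIH 3T3 cells were exposed to compounds over a concentration range for 40 hr at 37 °C. Hill-equation modelling of concentration-response data gave AC50.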

[2] = Cellular Toxicity (caspase-3) Jurkat (AID 655); conditions: Jurkat caspase-3 activation, luminescence; caspase-3 activation: at 92.2 µM (top of the series), DMSO = 0%, tamoxifen = 100%;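 also: cells exposed to compound for 16 h at 37 °C before reading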; also: potency is read from the fitted curve at half-maximal effect
In short: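 Luminescent caspase-3/7 readout (aminoluciferin substrate cleavage) in human T-cell leukemia Jurkat cells after 16 hr compound exposure. Concentration-response normalized to DMSO and 100 uM tamoxifen; AC50 by standard Hill equation.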

[3] = Cellular Toxicity (caspase-3) BJ (AID 658); conditions: Potency: caspase-3 activation;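 also: 0% = DMSO basal and 100% = 10 µM staurosporine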
In short: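 BJ human foreskin fibroblasts, 1000 cells/well, treated 16 hours at 37 °C in complete medium; caspase 3/7 activity by Caspase-Glo luminescence after 1 hr at room temperature. Normalized to DMSO and 10 uM staurosporine; AC50 from Hill fits.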

[4] = Cellular Toxicity (caspase-3) Hek293 (AID 664); conditions: HEK293 caspase-3 activation, DMSO = 0%, 100 µM tamoxifen = 100%; at 92.2 µM (top of the series);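 also: cells exposed to compound for 16 h at 37 °C before readout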
In short: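 Cells plated, 5 hr at 37 °C; compounds added; 16 hr at 37 °C; Caspase-Glo 3/7 reagent, 20 min RT; luminescence read. Activation expressed relative to DMSO and 100 uM tamoxifen, AC50 by Hill model.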

[5] = biological target: Cytochrome P450 3A4 (Homo sapiens) (UniProt P08684); assay: qHTS Assay for Inhibitors and Substrates of Cytochrome P450 3A4 (AID 884); also: % is scaled to controls: 0 for no effect and ±100 for the full control effect; nearly all actives have a fitted effect of over 50% in size
In short: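 20 nM human CYP3A4 with 25 uM Luciferin-PPXE (at KM) in 200 mM KPO4, preincubated 10 min with compound; NADPH regeneration started a 60 min RT reaction. Luciferin detected by luminescence, normalized to 57 uM ketoconazole as full inhibition.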

[6] = Cell Viability - LYMP2-007 (AID 979);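 also: cells exposed to compound for 24 h before reading; nearly all actives have a fitted effect of over 60% in size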; also: potency is read from the fitted curve at half-maximal effect;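 as to activity change, negative = cytotoxicity: 0% = DMSO only and the negative end = 92 µM tetraoctylammonium bromide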
In short: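 Luminescent ATP signal (CellTiter-Glo) serves as the viability read-out after 24 hr compound treatment of lymphoblastoid cells in complete medium at 37 C. Concentration-response data were fitted to the Hill equation to give AC50 values.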

[7] = biological target: Glucocorticoid receptor (Homo sapiens) (UniProt P04150); assay: qHTS assay for small molecule agonists of glucocorticoid receptor signaling (AID 588532; active = well fitted curve in the direction sought with a large enough effect in the signal ratio, with a control signal flat; the % refers to the signal ratio;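 also: 100% = dexamethasone at 0.1 µM and 0% = DMSO only wells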); conditions: HeLa MMTV-bla, beta-lactamase ratio, agonist, 18 h; stronger effect = higher value; percent of dexamethasone control, DMSO zero
In short: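 HeLa GRE-bla reporter cells; 18 h compound exposure at 37 C; 2 h CCF4 loading at room temperature; fluorescence at 460 and 530 nm; EC50 by Hill equation.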

[8] = qHTS assay for small molecule antagonists of peroxisome proliferator-activated receptor delta signaling (AID 588535); conditions: HEK293T PPARd-UAS-bla, beta-lactamase FRET ratio, 18 h; 460 nm channel;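 also: cells co-treated with a PPAR-delta agonist as stimulator during compound exposure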
In short: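 Antagonist-mode beta-lactamase reporter (GeneBLAzer PPAR-delta-UAS-bla) in HEK293T cells, 2% charcoal/dextran FBS, 4000 cells/well. Compound titrations, 18 h at 37 C; CCF4 ratio read, IC50 and efficacy from Hill fits.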

[9] = biological target: Peroxisome proliferator-activated receptor gamma (Homo sapiens) (UniProt P37231); assay: qHTS assay for small molecule agonists of peroxisome proliferator-activated receptor gamma signaling (AID 588536; active = well fitted curve in the direction sought with a large enough effect in the signal ratio, with a control signal flat, not every such curve was filed as active; the % refers to the signal ratio;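 also: 0% = DMSO basal wells and 100% = rosiglitazone at 2 µM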)
In short: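 Ratiometric blue/green fluorescence (405 nm excitation; 460 and 530 nm emission) from CCF4-loaded HEK293 reporter cells serves as signal. Exposure to test compounds lasts 16 h at 37 C in medium containing 1% charcoal/dextran-treated serum.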

[10] = qHTS assay for small molecule agonists of the antioxidant response element (ARE) signaling pathway (AID 651741; active = well fitted activation curve with a large enough effect in the signal ratio; the % refers to the signal ratio; also: potency is read from the fitted curve at half-maximal effect; as to activation: % of control where 0% means no effect)
In short: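 CellSensor ARE-bla HepG2 cells (2,000/well) carrying ARE-driven beta-lactamase, exposed 16 h at 37 C. LiveBLAzer B/G FRET substrate added for 2 h at room temperature; fluorescence intensity read.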

[11] = qHTS assay for small molecule activators of the nuclear factor-kappa B (NF-kB) signaling pathway (AID 651749; active = well fitted activation curve with a large enough effect in the signal ratio; the % refers to the signal ratio; also: % of control where 0% means no effect); conditions: NF-kB-bla ME-180 cells, beta-lactamase FRET ratio, 16 h; stronger effect = higher value
In short: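 NF-kB-bla ME-180 cells carrying a beta-lactamase reporter under an NF-kB response element, 2,000 cells/well, exposed to compound for 16 hr at 37C; FRET-based beta-lactamase fluorescence read-out of pathway activation.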

[12] = qHTS assay for small molecule disruptors of the mitochondrial membrane potential - 1 hr assay (AID 651754; calls by dose curve; also: nearly all actives have a fitted effect of over 35% in size; also: potency is read from the fitted curve at half-maximal effect)
In short: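 HepG2, 2,000 cells/well, overnight attachment; cpd or DMSO 1 hr, 37C/5% CO2; Mito-MPS dye 30 min, 37C; fluorescence monomer (490/535) and aggregate (540/590).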

[13] = biological target: Tumor necrosis factor (Homo sapiens) (UniProt P01375); assay: qHTS assay to identify small molecules that stimulate Tumor Necrosis Factor-alpha (TNF-alpha) secretion (AID 651757; active = well fitted curve in the direction sought with a large enough effect in the signal ratio; the % refers to the signal ratio; also: 0% is about no effect)
In short: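 Read-out is HTRF, a TR-FRET sandwich of cryptate- and XL665-labeled anti-TNF-alpha antibodies detecting cytokine secreted by THP-1 cells. Cells had been incubated with test compounds at 37 C for 17 hrs beforehand.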

[14] = biological target: Nuclear receptor ROR-gamma (Homo sapiens) (UniProt P51449); assay: qHTS assay for small molecule antagonists of the retinoid-related orphan receptor gamma (ROR-gamma) signaling pathway (AID 651802);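 also: CHO cells with doxycycline-induced ROR-gamma expression; luciferase reporter luminescence driven by ROR response element; % is scaled to controls: 0 for no effect and ±100 for the full control effect; nearly all actives have a fitted effect of over 60% in size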
In short: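 CHO, TET-inducible ROR + RORE-LUC reporter, 1536-well qHTS. Compound pinned, doxycycline added, 16hr 37C/5% CO2. ONE-Glo, 30 min RT, luminescence; signal drop scored as antagonism.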

[15] = qHTS assay for small molecule activators of the human pregnane X receptor (PXR) signaling pathway (AID 720659; call rule not given here; also: 0% is about no effect)
[16] = biological target: Vitamin D3 receptor (Homo sapiens) (UniProt P11473); assay: qHTS assay for small molecule antagonists of vitamin D receptor signaling (AID 588541; calls by dose curve; also: potency is read from the fitted curve at half-maximal effect)
In short: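 VDR-UAS-bla HEK293T cells in 2% charcoal-stripped FBS were stimulated with 1-alpha,25-dihydroxyvitamin D3 (3 nM final) plus compound for 16 h at 37 C. The beta-lactamase CCF4 readout was normalized to 50 nM agonist and DMSO, and Hill fits gave IC50.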

[17] = biological target: Vitamin D3 receptor (Homo sapiens) (UniProt P11473); assay: qHTS assay for small molecule agonists of vitamin D receptor signaling (AID 588543; calls by dose curve; also: potency is read from the fitted curve at half-maximal effect;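 as to activation: 0% = DMSO basal and 100% = reference agonist control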)
In short: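 β-lactamase reporter, VDR-UAS-bla HEK293T, agonist mode. Cells plated 5 h at 37 °C, compound titration 16 h at 37 °C, CCF4 dye 2 h RT, ratio 460/530 nm. Hill fit → EC50, efficacy vs 50 nM 1α,25-(OH)2D3.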

[18] = qHTS assay for small molecule activators of the p53 signaling pathway (AID 651743; active = well fitted activation curve with a large enough effect in the signal ratio, not every such curve was filed as active; the % refers to the signal ratio; also: potency is read from the fitted curve at half-maximal effect; as to activation: % of control where 0% means no effect); conditions: HCT-116 p53RE-bla, beta-lactamase FRET ratio, 16 h; activation: stronger effect = higher value
In short: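 p53RE-bla HCT-116 cells carrying a beta-lactamase reporter under p53 response elements were exposed to compounds for 16 hours at 37 C. Reporter activity read as fluorescence after 2 hours at room temperature with LiveBLAzer B/G FRET substrate.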

[19] = biological target: Cytochrome P450 3A4 (Homo sapiens) (UniProt P08684); assay: qHTS Assay for Activators of Cytochrome P450 3A4 (AID 885); also: nearly all actives have a fitted effect of over 65% in size
In short: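 Signal was normalized against complete inhibition by 57 uM ketoconazole. The reaction used 20nM CYP3A4 with 25uM Luciferin-PPXE, 10-min compound preincubation and a 60-min NADPH-supported step at RT.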

Sequence of Peroxisome proliferator-activated receptor gamma (Homo sapiens) (P37231 whole entry, looked up): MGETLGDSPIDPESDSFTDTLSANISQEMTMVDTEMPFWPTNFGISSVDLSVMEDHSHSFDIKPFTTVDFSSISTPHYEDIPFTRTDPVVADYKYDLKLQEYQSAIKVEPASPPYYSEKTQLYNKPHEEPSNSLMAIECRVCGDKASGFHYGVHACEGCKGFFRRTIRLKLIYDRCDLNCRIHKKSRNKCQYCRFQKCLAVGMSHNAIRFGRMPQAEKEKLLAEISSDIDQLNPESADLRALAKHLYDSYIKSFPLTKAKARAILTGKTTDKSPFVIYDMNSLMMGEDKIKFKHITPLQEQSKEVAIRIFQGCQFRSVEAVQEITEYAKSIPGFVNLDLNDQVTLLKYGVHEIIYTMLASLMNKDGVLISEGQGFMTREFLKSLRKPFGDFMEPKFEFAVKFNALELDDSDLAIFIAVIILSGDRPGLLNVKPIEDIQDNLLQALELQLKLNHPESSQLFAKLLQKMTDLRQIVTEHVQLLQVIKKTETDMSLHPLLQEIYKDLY
Sequence of Tumor necrosis factor (Homo sapiens) (P01375 whole entry, looked up): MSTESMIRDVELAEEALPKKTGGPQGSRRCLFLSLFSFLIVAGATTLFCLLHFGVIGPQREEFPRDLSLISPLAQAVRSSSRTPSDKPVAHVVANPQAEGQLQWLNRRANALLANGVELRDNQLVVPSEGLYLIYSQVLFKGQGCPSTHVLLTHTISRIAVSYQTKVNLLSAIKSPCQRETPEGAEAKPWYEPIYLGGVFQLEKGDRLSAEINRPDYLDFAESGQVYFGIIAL
Sequence of Nuclear receptor ROR-gamma (Homo sapiens) (P51449 whole entry, looked up): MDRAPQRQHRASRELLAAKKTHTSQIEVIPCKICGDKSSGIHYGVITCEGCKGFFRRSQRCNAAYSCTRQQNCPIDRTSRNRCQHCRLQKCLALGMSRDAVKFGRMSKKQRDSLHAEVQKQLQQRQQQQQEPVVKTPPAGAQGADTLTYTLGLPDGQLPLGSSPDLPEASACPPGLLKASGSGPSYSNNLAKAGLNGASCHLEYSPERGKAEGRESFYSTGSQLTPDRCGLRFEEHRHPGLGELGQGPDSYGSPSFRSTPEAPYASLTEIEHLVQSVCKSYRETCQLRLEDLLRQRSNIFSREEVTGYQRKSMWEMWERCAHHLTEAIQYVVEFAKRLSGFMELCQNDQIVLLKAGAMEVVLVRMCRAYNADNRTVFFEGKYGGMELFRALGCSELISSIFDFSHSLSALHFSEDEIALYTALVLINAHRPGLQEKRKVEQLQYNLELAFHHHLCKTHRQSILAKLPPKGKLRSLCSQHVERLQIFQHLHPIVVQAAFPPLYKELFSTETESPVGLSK
Sequence of Cytochrome P450 3A4 (Homo sapiens) (P08684 whole entry, looked up): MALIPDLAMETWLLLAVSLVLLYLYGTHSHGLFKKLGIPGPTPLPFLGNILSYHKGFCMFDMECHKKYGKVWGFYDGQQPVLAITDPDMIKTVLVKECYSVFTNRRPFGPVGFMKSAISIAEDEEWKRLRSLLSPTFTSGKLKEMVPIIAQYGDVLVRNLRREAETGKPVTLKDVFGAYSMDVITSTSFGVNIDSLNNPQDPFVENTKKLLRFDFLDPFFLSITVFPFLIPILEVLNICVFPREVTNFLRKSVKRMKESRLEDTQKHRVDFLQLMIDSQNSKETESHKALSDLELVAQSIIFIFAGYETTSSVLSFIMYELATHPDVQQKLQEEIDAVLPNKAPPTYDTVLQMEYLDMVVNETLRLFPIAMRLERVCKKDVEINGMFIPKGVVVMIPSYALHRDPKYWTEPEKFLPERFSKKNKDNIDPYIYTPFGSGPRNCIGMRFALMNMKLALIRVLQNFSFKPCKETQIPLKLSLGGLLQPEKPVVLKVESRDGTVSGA
Sequence of Vitamin D3 receptor (Homo sapiens) (P11473 whole entry, looked up): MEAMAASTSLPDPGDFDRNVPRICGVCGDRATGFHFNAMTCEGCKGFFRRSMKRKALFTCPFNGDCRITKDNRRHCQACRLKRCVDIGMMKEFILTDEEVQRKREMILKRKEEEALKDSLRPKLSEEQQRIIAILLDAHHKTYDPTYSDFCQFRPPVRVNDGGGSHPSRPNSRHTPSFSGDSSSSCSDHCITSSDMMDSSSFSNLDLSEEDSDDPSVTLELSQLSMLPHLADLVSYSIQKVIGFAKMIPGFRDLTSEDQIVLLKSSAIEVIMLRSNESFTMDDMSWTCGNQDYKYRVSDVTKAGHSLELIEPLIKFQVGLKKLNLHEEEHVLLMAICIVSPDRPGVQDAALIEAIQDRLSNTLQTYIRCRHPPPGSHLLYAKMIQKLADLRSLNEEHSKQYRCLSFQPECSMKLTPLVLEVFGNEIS
Sequence of Glucocorticoid receptor (Homo sapiens) (P04150 whole entry, looked up): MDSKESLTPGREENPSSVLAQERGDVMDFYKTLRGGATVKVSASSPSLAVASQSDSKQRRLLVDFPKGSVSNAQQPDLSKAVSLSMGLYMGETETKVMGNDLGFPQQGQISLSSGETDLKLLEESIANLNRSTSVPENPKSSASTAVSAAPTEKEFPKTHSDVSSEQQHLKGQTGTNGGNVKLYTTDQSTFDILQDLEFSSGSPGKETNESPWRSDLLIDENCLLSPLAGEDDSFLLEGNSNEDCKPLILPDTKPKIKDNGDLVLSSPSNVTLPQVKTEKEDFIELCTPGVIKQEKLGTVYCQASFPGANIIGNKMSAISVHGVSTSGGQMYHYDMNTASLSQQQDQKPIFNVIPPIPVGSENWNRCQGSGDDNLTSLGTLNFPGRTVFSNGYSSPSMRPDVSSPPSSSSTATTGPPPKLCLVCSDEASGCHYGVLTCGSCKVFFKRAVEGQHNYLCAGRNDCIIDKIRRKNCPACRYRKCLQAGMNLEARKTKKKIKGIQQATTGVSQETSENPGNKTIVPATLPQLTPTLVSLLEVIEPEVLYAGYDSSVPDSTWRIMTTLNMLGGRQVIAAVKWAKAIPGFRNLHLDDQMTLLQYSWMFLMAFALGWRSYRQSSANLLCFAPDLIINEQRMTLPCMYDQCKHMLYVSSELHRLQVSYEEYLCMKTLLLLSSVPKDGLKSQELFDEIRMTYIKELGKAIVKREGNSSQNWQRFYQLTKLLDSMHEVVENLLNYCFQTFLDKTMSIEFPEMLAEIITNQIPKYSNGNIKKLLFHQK

O=C(Cl)c1ccc([N+](=O)[O-])cc1
inactive: activity change, negative = cytotoxicity [1] -20% | Potency [2] | Potency [3] | caspase-3 activation [4] -0.0349% | Potency [5] | Potency [6] | activation [7] -2.19% | outcome [9] | Potency [10] | activation [11] -1.16% | Potency [12] | Potency [13] | Potency [14] | outcome [15]
8.99%: max response [8]

O=c1[nH]ncc2ccccc12
active: activity change, negative = cytotoxicity [1] -142%
inactive: caspase-3 activation [4] -1.83% | Potency [5] | activation [7] -0.672% | outcome [9] | Potency [16] | Potency [17] | Potency [10] | activation [18] -2.08% | activation [11] 0.114% | Potency [12] | Potency [13] | Potency [14] | outcome [15]

Nc1ccccc1O
inactive: caspase-3 activation [4] 4.27% | Potency [6] | activation [7] 7.62% | outcome [9] | Potency [16] | Potency [17] | activation [18] 17.3%
17.2%: max response [8]
active: activity change, negative = cytotoxicity [1] -130% | Potency [2] 25.1 µM | Potency [10] 13.3 µM | Potency [12] 15 µM

OCC(CO)(CBr)CBr
inactive: Potency [2] | caspase-3 activation [4] -0.451% | Potency [5] | Potency [6] | activation [7] -3.06% | outcome [9] | Potency [10] | activation [11] -1.02% and -1.55% | Potency [12] | Potency [13] | Potency [14] | outcome [15]
0.13% and -4.24%: max response [8]

CCCCCCCCOc1ccc(C(=O)O)cc1
inactive: activity change, negative = cytotoxicity [1] -11.5% | Potency [2] | Potency [3] | caspase-3 activation [4] -2.79% | activation [7] -4.25% | Potency [16] | Potency [17] | activation [18] 4.64% | activation [11] -0.0346% | Potency [12] | Potency [13] | Potency [14] | outcome [15]

c1c[nH]cn1
30.3%: max response [8]
inactive: activity change, negative = cytotoxicity [1] -10% | Potency [2] | Potency [3] | caspase-3 activation [4] -0.608% | Potency [5] | Potency [6] | activation [7] -7.19% | outcome [9] | Potency [16] | Potency [17] | Potency [10] | activation [18] -1.43% | activation [11] 0.0227% | Potency [12] | Potency [13] | outcome [15]

C=CC(=O)CC
inactive: activity change, negative = cytotoxicity [1] -11.9% | Potency [2] | Potency [3] | caspase-3 activation [4] 0.103% | outcome [9] | Potency [16] | Potency [17] | activation [18] -1.3% | Potency [12] | Potency [13] | Potency [14]

CCCCC(CC)COP(=O)(OCC(CC)CCCC)OCC(CC)CCCC (centres undefined)
inactive: Potency [3] | caspase-3 activation [4] 2.89% | activation [7] -3.34% | outcome [9] | Potency [16] | Potency [17] | activation [18] -6.02% | activation [11] -0.649% | Potency [12] | Potency [13] | Potency [14] | outcome [15]
38.7%: max response [8]

c1ccc(COCc2ccccc2)cc1
inactive: activity change, negative = cytotoxicity [1] -5.87% | Potency [2] | Potency [3] | Potency [5] | outcome [9] | Potency [16] | Potency [17] | Potency [10] | activation [18] -1.51% | activation [11] 0.253% | Potency [12] | Potency [13] | Potency [14]

C=CC(=O)OCCCCCCOC(=O)C=C
31.6 µM (active) and inactive: Potency [16]
35%: max response [8]
inactive: Potency [3] | Potency [19] | activation [7] -0.42% and -1.5% | outcome [9] | Potency [17] | activation [18] -3.66% | Potency [12] | Potency [13] | outcome [15]
active: Potency [1] 7.94 µM | Potency [6] 39.8 µM | Potency [10] 29.8 µM | Potency [18] 70.8 µM

COc1ccc(C)cc1N
4.23%: max response [8]
inactive: caspase-3 activation [4] 0.602% | Potency [6] | activation [7] 9.32% | outcome [9] | Potency [16] | Potency [17] | Potency [10] | activation [18] -5.11% | activation [11] -0.459% | Potency [12] | Potency [13] | Potency [14] | outcome [15]

O=C(O)/C=C/c1ccc(/C=C/C(=O)O)cc1
-11.1%: max response [8]
inactive: Potency [3] | Potency [5] | Potency [6] | activation [7] 12.3% | outcome [9] | Potency [10] | activation [18] 1.28% | activation [11] -0.449% | Potency [12] | Potency [14] | outcome [15]

CC(=O)CC(=O)Nc1ccccc1
18.5%: max response [8]
inactive: activity change, negative = cytotoxicity [1] -3.89% | Potency [3] | caspase-3 activation [4] -0.00159% | Potency [5] | activation [7] -8.89% | outcome [9] | Potency [16] | Potency [17] | Potency [10] | activation [11] -0.0343% and 0.349% | Potency [12] | Potency [13] | outcome [15]

Cc1cc(-c2ccc(N=Nc3cc(S(=O)(=O)O)c4ccccc4c3N)c(C)c2)ccc1N=Nc1cc(S(=O)(=O)O)c2ccccc2c1N
inactive: Potency [2] | Potency [3] | caspase-3 activation [4] -4.55% | Potency [19] | Potency [16] | Potency [17] | Potency [14] | outcome [15]
-39.2%: max response [8]

CCCCCCCC/C=C\CCCCCCCC(=O)N(CCO)CCO
92.2%: max response [8]
inactive: Potency [6] | Potency [17] | activation [18] -2.93% | activation [11] 3.7% | Potency [12] | Potency [13]

CCN(CC)c1ccc2c(C)cc(=O)oc2c1
active: Potency [17] 44.7 µM | Potency [10] 37.6 µM | Potency [18] 39.8 µM
inactive: Potency [3] | caspase-3 activation [4] 0.453% | Potency [6] | Potency [14]
